A selection: hits, their analogues and other compounds. The true share with any hit is near 0.51%.
E coli growth-1 = E. coli growth inhibition; Escherichia coli growth, OD600, 23 h; hits give low values; OD600 absorbance (no concentration beside the values); 330,000 compounds, 0.21% hits; AID 1053175;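 active = OD600 absorbance below the run mean of sample wells minus 3.6 SD, in any replicate, cut at about 0.56 in these data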
pCIP destab = compounds decreasing mouse p/CIP protein stability; Q05BA5; 290,000 compounds, 0.01% hits; F442A p/CIP-EGFP cells, EGFP fluorescence, 16 h; decrease of EGFP signal, % at 10 µM; AID 1984;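 active = EGFP signal decrease of at least 30% at 10 µM or well 3 SD below plate mean, unless failing retest; inactive = the rest, including hits failing retest or dose response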
phage Ecoli inh = E. coli growth loss with phage present. growth absorbance. inhibition, % at 11.9 µM. 360,000 compounds, 0.26% hits; in the data active = inhibition above about 11%
E coli growth-2 = bacterial growth inhibition, counter-screen for AddAB inhibitors. E. coli V3065 growth, OD600 absorbance, 18 h. inhibition, % at 11.9 µM. 330,000 compounds, 0.27% hits;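 active = inhibition above the campaign's mean inhibition across all tested compounds plus 3 SD, cut at about 9.9% in these data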;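 also: uninfected addAB+ strain grown without phage in ampicillin broth; 0% = DMSO wells and 100% = ciprofloxacin 0.95 µg/ml wells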
AddAB inh = less growth of phage-infected E. coli with AddAB; E. coli expressing H. pylori AddAB, absorbance growth; inhibition, % at 11.9 µM; 330,000 compounds, 0.29% hits; AID 435030; in the data active = inhibition above about 12%;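 also: 0% = vehicle wells of infected cells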
Tat transport = E. coli Tat transport inhibition | E. coli MC4100 TorA-mCherry Tat export, fluorescence | inhibition, % at 10 µM | 340,000 compounds, 0.036% hits | AID 488895;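 active = mean replicate inhibition at least 50% and at least half of replicates individually reaching 50%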;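 also: exported cargo escapes ClpAP degradation while cytoplasmic cargo is degraded and loses fluorescence; 0% = median of neutral control wells and 100% = median of NaSCN control wells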
AddAB confirm = growth loss of T4-infected E. coli expressing H. pylori AddAB, confirmed; shares compounds with AddAB inh; inhibition, % at 11.9 µM; 880 compounds, 64% hits; AID 488942; E. coli V3065 expressing H. pylori AddAB, T4 phage, OD; T4 phage with gene 2 nonsense mutations;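 active = mean inhibition above a set limit taken from the earlier primary screen, cut at about 13% in these data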;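 also: higher means less bacterial growth since AddAB block lets phage replicate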
RecBCD counter = counter-screen: growth loss of RecBCD+ E. coli with mutant T4 phage; inhibition, % at 11.9 µM; shares compounds with AddAB inh; 880 compounds, 73% hits; E. coli V66 + mutant T4 phage, OD growth;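 active = mean inhibition above the mean of solvent-only control wells plus 3 SD, cut at about 4% in these data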;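 also: optical density read after an 18 h incubation at 37 °C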
bact viab count = reduces bacterial viability, AddAB inhibitor counter-screen; shares compounds with AddAB inh; absorbance (AddAB counterscreen); inhibition, % at 11.9 µM; 880 compounds, 35% hits; AID 488956; in the data active = inhibition above about 25%
RecBCD conf = confirmation: growth loss of phage-infected RecBCD+ E. coli (RecBCD inhibitor screen); shares compounds with phage Ecoli inh; E. coli V66 + T4 2- phage, growth OD; AID 651982; 890 compounds, 45% hits; inhibition, % at 11.9 µM;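 active = mean inhibition over triplicates exceeding the hit threshold derived in the original primary screen, cut at about 11% in these data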
Ecoli viability = bacterial viability inhibition counter-screen for RecBCD. shares compounds with phage Ecoli inh. 890 compounds, 29% hits. inhibition, % at 11.9 µM. E. coli viability, absorbance (OD) growth. AID 651983; in the data active = inhibition above about 20%;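 also: E. coli strain V66 grown with compound alone and no phage infection; 0% = bacteria with DMSO vehicle only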
AddAB counter = growth loss of phage-infected AddAB E. coli, RecBCD counter-screen. 890 compounds, 45% hits. shares compounds with phage Ecoli inh. E. coli expressing H. pylori AddAB + T4 phage, OD growth; gene 2 mutant T4, recBCD-deleted host. inhibition, % at 11.9 µM;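 active = mean inhibition above the solvent-only control wells' mean plus 3 SD, cut at about 22% in these data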;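 also: higher means less bacterial growth from phage killing when AddAB is blocked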
Numbers without * were called inactive; . = no result given.

SMILES | E coli growth-1 | pCIP destab | phage Ecoli inh | E coli growth-2 | AddAB inh | Tat transport | AddAB confirm | RecBCD counter | bact viab count | RecBCD conf | Ecoli viability | AddAB counter
CCC(=O)Nc1ccc2nc3c(=O)[nH]c(=S)[nH]c3nc2c1 | 0.67 | -6 | 1 | -1 | 0 | -12 | . | . | . | . | . | .
O=C(Oc1c(CN2CCOCC2)cc(Cl)c2cccnc12)c1cccs1 | 0.67 | 9 | -3 | -8 | -2 | 3 | . | . | . | . | . | .
Cc1onc(-c2ccccc2)c1C(=O)OCC(=O)Nc1ccccc1 | 0.69 | . | 3 | . | . | 2 | . | . | . | . | . | .
CCn1cc(C(=O)O)c(=O)c2cc(F)c(N3CCN(C(=S)NC(=O)c4cccc(F)c4)CC3)cc21 | 0.071* | -4 | 42* | 99* | 98* | 4 | 100* | 100* | 100* | 101* | 101* | 101*
O=C(c1cccs1)N1CCCC(c2ccccc2)C1 (stereo unspecified) | 0.74 | -2 | -1 | -1 | 1 | -3 | . | . | . | . | . | .
Cc1nc(Nc2ccc(S(N)(=O)=O)cc2)oc1C | 0.73 | 2 | 12* | 9.9* | 15* | -10 | 9 | 5.3* | 15 | 5 | 2 | 41*
CC(C)C(=O)NC(c1ccco1)c1ccc2cccnc2c1O (stereo unspecified) | . | -8 | 21* | 15* | 16* | -11 | 6 | 15* | 5 | 5 | 8 | 17
CCN(CC)P(=O)(Nc1ccc([N+](=O)[O-])cc1)c1c(C)nn(CCC#N)c1NC(=O)c1ccc(Cl)cc1 (stereo unspecified) | 0.67 | -16 | 1 | -5 | 3 | 6 | . | . | . | . | . | .
CN(CC(=O)Nc1ccc(F)cc1)C(=O)CSc1nc2ncc(Cl)cc2[nH]1 | 0.7 | 6 | 3 | -2 | 0 | -3 | . | . | . | . | . | .
COc1ccccc1OCC(=O)N/N=C/C=C/c1ccc([N+](=O)[O-])o1 | . | 1 | 12* | 54* | 83* | 20 | 101* | 24* | 94* | 18* | 23* | 99*
CCOC(=O)Nc1ccc(S(=O)(=O)Nc2onc(C)c2C)cc1 | 0.66 | . | -1 | -2 | 1 | . | . | . | . | . | . | .
CC[C@H]1OC(=O)[C@H](C)[C@@H](O[C@H]2C[C@@](C)(OC)[C@@H](O)[C@H](C)O2)[C@H](C)[C@@H](O[C@@H]2O[C@H](C)C[C@H](N(C)C)[C@H]2O)[C@](C)(O)C[C@@H](C)CN(C)[C@H](C)[C@@H](O)[C@]1(C)O | . | . | 101* | 101* | 100* | 121* | 99* | 101* | 102* | 103* | 104* | 104*
Cc1nnc(NC(=O)CSc2ccc(-c3cccnc3)nn2)s1 | 0.66 | -4 | 4 | 1 | 1 | -4 | . | . | . | . | . | .
CCc1nc2ccc(C(=O)Nc3ccc(OC)c(OC)c3)cn2c1N(CC)Cc1ccc(OC)c(OC)c1 | . | . | -1 | . | . | . | . | . | . | . | . | .
CCN(CC)CCNC(=O)c1cn(CC)c2cc(N3CCN(C)CC3)c(F)cc2c1=O | 0.056* | -3 | 96* | 98* | 100* | 35 | 99* | 100* | 98* | 65* | 102* | 100*
O=C(C=Cc1ccccc1)c1cc(Br)ccc1O | 0.64 | . | 2 | . | . | 1 | . | . | . | . | . | .
COc1ccc(OCCCC(=O)ON=C(N)c2ccccc2C)cc1 | 0.7 | . | 2 | -1 | -1 | -5 | . | . | . | . | . | .
Nc1ncc(-c2ccc([N+](=O)[O-])cc2)cn1 | . | 4 | 38* | 38* | 39* | -3 | 44* | 37* | 48* | 35* | 41* | 51*
O=[N+]([O-])c1ccc(-c2cnc(NO)nc2)cc1 | 0.59 | -5 | 31* | 31* | 33* | -3 | 42* | 30* | 40* | 31* | 36* | 45*
Nc1nc(Cl)nc2c1ncn2C1CCC(CO)O1 (stereo unspecified) | . | . | 3 | . | . | . | . | . | . | . | . | .
O=C(CSC1=NNC(c2ccccn2)S1)Nc1ccccc1 (stereo unspecified) | 0.66 | -8 | 11* | 9 | 13* | -15 | 35* | 14* | 21 | 10 | 13 | 38*
O=C(C1CCC1)N1CCN(c2ccc(Cl)cc2)CC1 | 0.66 | 4 | -1 | . | . | 5 | . | . | . | . | . | .
Cc1ccc(C(NC(=O)C(C)C)c2cc([N+](=O)[O-])c3cccnc3c2O)cc1 (stereo unspecified) | 0.66 | 1 | 3 | 1 | 6 | -8 | . | . | . | . | . | .
Cc1ccc(C(=O)O)cc1NC(=O)C1CCCN1S(=O)(=O)c1cccc2nsnc12 (stereo unspecified) | 0.69 | 6 | 0 | 2 | 1 | -5 | . | . | . | . | . | .
CCn1cc(C(=O)O)c(=O)c2cc(F)c(N3CCN(C(=S)NC(=O)c4ccc(F)c(F)c4)CC3)cc21 | 0.07* | -23 | 99* | 98* | 98* | 91* | 100* | 87* | 99* | 103* | 103* | 104*
SMILES | E coli growth-1 | pCIP destab | phage Ecoli inh | E coli growth-2 | AddAB inh | Tat transport | AddAB confirm | RecBCD counter | bact viab count | RecBCD conf | Ecoli viability | AddAB counter
O=C1c2ccccc2NC(c2ccc(-c3ccc(Br)cc3)o2)N1O (stereo unspecified) | 0.62 | 4 | 23* | 24* | 24* | -26 | 19* | 18* | 17 | 14* | 14 | 15
CCc1ccccc1NC(=O)NNC(=O)c1ccc2ccccc2c1O | 0.71 | 3 | 5 | 4 | 1 | 7 | . | . | . | . | . | .
Cc1ccc(C(C)C)c(OCc2ccc(C(=O)N/N=C/c3cccc(O)c3O)cc2)c1 | . | 0 | 22* | 14* | 16* | 2 | 16* | 16* | 9 | 9 | 11 | 14
c1ccc(COC2CCCN(Cc3nc(-c4cnccn4)no3)C2)nc1 (stereo unspecified) | 0.66 | 9 | 3 | -3 | 1 | -4 | . | . | . | . | . | .
COC(=O)C1=C(C)N(CCc2ccc(OC)c(OC)c2)C(=O)/C1=C\c1ccc(O)cc1 | 0.71 | 1 | 1 | 2 | 2 | 6 | . | . | . | . | . | .
CC1(C)CC2CC(C)(CN2S(=O)(=O)c2cccc(C(=O)O)c2)C1 (stereo unspecified) | 0.69 | . | -1 | 1 | 1 | -1 | . | . | . | . | . | .
COc1cc(/C=C2\SC(=O)N(CCNC(=O)c3cnc(C)cn3)C2=O)cc(OC)c1OC | 0.7 | 0 | -3 | 1 | 1 | 2 | . | . | . | . | . | .
Cc1cc2ncn(/N=C/c3ccc([N+](=O)[O-])o3)c2cc1C | . | -26 | 14* | 32* | 86* | 3 | 99* | 12* | 46* | 5 | 8 | 57*
Cc1cc([N+](=O)[O-])nn1Cc1ccc(C(=O)N/N=C/c2ccc(O)cc2O)cc1 | . | -1 | 17* | 20* | 19* | -2 | 23* | 19* | 13 | 5 | 7 | 10

Source: PubChem BioAssay (several laboratories)
